Test results: PubChem BioAssay (Tox21)
A number with no mark means an inactive call. Records with an inconclusive call do not appear. Where a call stands in place of a potency, no number is given. The source made the active and inactive calls. Unless noted, the call rests on the fitted dose curve; in most records, active means well fitted curve in the direction sought with a large enough effect in the repeat runs; inconclusive means weak or mixed curves; inactive means no such curve, though single readings can be large; an effect the other way counts as inactive or inconclusive.

Experiments:
[1] = A CellTox Green Cytotoxicity Assay to monitor cytotoxicity in HEK293 cells - 32 hour (AID 1224881); further: nearly all actives have a fitted effect of over 40% in size; further: potency means the concentration at half of the fitted maximal effect
Summary of the method: (§1)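 HEK293 cells premixed with CellTox Green dye were seeded at 600 cells/well and left 5 h at 37 C/5% CO2 before pin transfer of 23 nL compound in DMSO. Fluorescence from dye bound to dead-cell DNA was read during 40 h treatment.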

[2] = A CellTox Green Cytotoxicity Assay to monitor cytotoxicity in HepG2 cells - 0 hour (AID 1224882); further: nearly all actives have a fitted effect of over 35% in size
Summary of the method: (§2)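 HepG2 cells were seeded together with the CellTox Green dye at 600 cells/well, left 5 h at 37 C/5% CO2, then given compounds in DMSO. Fluorescence from dye bound to dead-cell DNA was read repeatedly over 40 h of treatment at 37 C.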

[3] = A CellTox Green Cytotoxicity Assay to monitor cytotoxicity in HepG2 cells - 32 hour (AID 1224883); further: nearly all actives have a fitted effect of over 50% in size
Summary of the method: as §2

[4] = A CellTox Green Cytotoxicity Assay to monitor cytotoxicity in HEK293 cells - 8 hour (AID 1224884); further: nearly all actives have a fitted effect of over 35% in size
Summary of the method: as §1

[5] = qHTS RealTime-Glo MT Cell Viability Assay in HepG2 cells - 16 hour (AID 1224885); further: nearly all actives have a fitted effect of over 50% in size
Summary of the method: (§3)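 HepG2 suspension premixed with RealTime-Glo reagents is plated at 600 cells per well and left 5 h at 37 C/5% CO2. Compounds in DMSO then go in, and bioluminescence reflecting viable cell number is recorded over 40 h.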

[6] = qHTS RealTime-Glo MT Cell Viability Assay in HEK293 cells - 24 hour (AID 1224886); further: top concentration of the series differs between compounds; nearly all actives have a fitted effect of over 50% in size
Summary of the method: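 Reads taken at 0, 8, 16, 24, 32 and 40 h from the same wells. HEK293 cells (600/well) carried RealTime-Glo reagents from seeding, with compound added after a 5 h settle at 37 C.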

[7] = qHTS RealTime-Glo MT Cell Viability Assay in HEK293 cells - 8 hour (AID 1224887); further: top concentration of the series differs between compounds; nearly all actives have a fitted effect of over 50% in size
Summary of the method: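 HEK293 cells mixed with RealTime-Glo reagents (NanoLuc plus cell-permeant prosubstrate) at 600 cells/well, preincubated 5 h at 37 C/5% CO2, then given 23 nL compound in DMSO. Nonlytic luminescence from viable cells was read at 0, 8, 16, 24, 32 and 40 h.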

[8] = A CellTox Green Cytotoxicity Assay to monitor cytotoxicity in HEK293 cells - 16 hour (AID 1224888); further: nearly all actives have a fitted effect of over 35% in size; further: potency means the concentration at half of the fitted maximal effect
Summary of the method: as §1

[9] = qHTS RealTime-Glo MT Cell Viability Assay in HepG2 cells - 0 hour (AID 1224889); further: nearly all actives have a fitted effect of over 50% in size
Summary of the method: as §3

[10] = A CellTox Green Cytotoxicity Assay to monitor cytotoxicity in HepG2 cells - 8 hour (AID 1224890); further: nearly all actives have a fitted effect of over 45% in size
Summary of the method: as §2

[11] = qHTS assay to identify small molecule antagonists of the androgen receptor (AR) signaling pathway using the MDA cell line in the presence of 0.5 nM R1881 - cell viability counter screen (AID 1259242); further: nearly all actives have a fitted effect of over 45% in size
Summary of the method: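 MDA-kb2 cells (human breast carcinoma, stably carrying MMTV-luciferase reporter) were exposed to compounds with 0.5 nM R1881 (final) for 16 hr at 37C, 0% CO2; viability then read as live-cell protease fluorescence (CellTiter-Fluor, 30 min) in the same wells.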

[12] = biological target: Estrogen receptor (Homo sapiens) (UniProt P03372); experiment: qHTS assay to identify small molecule antagonists of the estrogen receptor alpha (ER-alpha) signaling pathway using the BG1 cell line in the presence of 0.1 nM 17-beta-estradiol (AID 1259244); further: nearly all actives have a fitted effect of over 50% in size
Estrogen receptor (Homo sapiens), sequence (P03372 whole entry, looked up): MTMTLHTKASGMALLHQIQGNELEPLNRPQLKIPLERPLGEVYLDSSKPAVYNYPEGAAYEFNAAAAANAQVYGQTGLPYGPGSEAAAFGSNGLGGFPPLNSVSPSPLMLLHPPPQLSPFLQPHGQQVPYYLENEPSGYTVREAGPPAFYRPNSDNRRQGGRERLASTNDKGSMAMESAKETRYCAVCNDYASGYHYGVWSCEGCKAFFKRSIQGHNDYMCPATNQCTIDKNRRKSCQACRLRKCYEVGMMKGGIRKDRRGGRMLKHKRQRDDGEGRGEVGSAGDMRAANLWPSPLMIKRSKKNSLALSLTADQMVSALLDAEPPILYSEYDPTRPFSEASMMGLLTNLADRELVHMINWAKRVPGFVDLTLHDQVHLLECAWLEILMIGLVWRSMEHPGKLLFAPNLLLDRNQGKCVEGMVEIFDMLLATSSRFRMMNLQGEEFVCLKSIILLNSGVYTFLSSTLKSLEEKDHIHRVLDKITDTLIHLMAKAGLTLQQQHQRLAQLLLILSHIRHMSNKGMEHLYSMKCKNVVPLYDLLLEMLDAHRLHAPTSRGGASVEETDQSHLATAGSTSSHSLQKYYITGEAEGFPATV
Summary of the method: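 VM7Luc4E2 cells (endogenous full-length ER-alpha, stable 4xERE-luciferase) were grown 5 days in phenol red-free medium with charcoal-stripped FBS, then exposed 22 h at 37C to compounds plus 0.1 nM (final) 17beta-estradiol; ONE-Glo luminescence read-out.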

[13] = qHTS assay to identify small molecule HDAC inhibitors (AID 1259364); further: top concentration of the series differs between compounds; nearly all actives have a fitted effect of over 45% in size
Summary of the method: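 Wild-type HCT-116 cells were plated overnight, exposed to compounds for 2 h at 37 °C, then given HDAC-Glo class I/II luminogenic reagent for 30 min at room temperature before luminescence was read.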

[14] = qHTS assay to identify small molecule HDAC inhibitors - cell viability counter screen (AID 1259365)
Summary of the method: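 HCT-116 (wild type), 1,500 cells/well, overnight 37C/5% CO2; compound in DMSO 2hr; CellTiter-Glo 30min RT; luminescence read.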

[15] = qHTS assay to identify small molecule agonists of the sonic hedgehog signaling (Shh) pathway - cell viability counter screen (AID 1259366); further: nearly all actives have a fitted effect of over 50% in size
Summary of the method: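 CellTiter-Fluor fluorescence read-out, 1 hr at 37C, added after 23hr compound exposure. Cells: 3T3 Gli1-Luc, an NIH/3T3 clone with stably integrated Gli1-Luc reporter, plated 4hr before compound.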

[16] = qHTS assay to identify small molecule antagonists of the sonic hedgehog signaling (Shh) pathway - cell viability counter screen (AID 1259367); further: nearly all actives have a fitted effect of over 55% in size
Summary of the method: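 NIH/3T3-derived Gli1-Luc reporter cells (2,000 per well) rested 4 hr at 37 C, then received DMSO compounds plus conditioned medium. After 23 hr of treatment, CellTiter-Fluor was added for 1 hr at 37C and fluorescence read.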

[17] = qHTS assay to identify small molecule antagonists of the estrogen receptor alpha (ER-alpha) signaling pathway using the BG1 cell line in the presence of 0.1 nM 17-beta-estradiol - cell viability counter screen (AID 1259241); further: nearly all actives have a fitted effect of over 40% in size
Summary of the method: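 Live-cell protease activity (CellTiter-Fluor fluorescence, 30 min) was read in the same wells after VM7Luc4E2 cells had been exposed to compounds with 0.1 nM 17beta-estradiol for 22 hr at 37C.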

[18] = qHTS assay to identify small molecule agonists of the sonic hedgehog signaling (Shh) pathway (AID 1259368; calls by dose curve; further: series mostly up to about 92 µM; nearly all actives have a fitted effect of over 15% in size)
Summary of the method: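 NIH/3T3-derived 3T3Gli1-Luc cells carrying a stably integrated Gli1 response element–firefly luciferase reporter were plated, left 4 hr at 37 C, then given compounds in DMSO for 24 hr. Luminescence was read 30 min after adding luciferase reagent.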

[19] = qHTS assay to identify small molecule phospholipidosis (PLD) inducers (AID 1259344; active means well fitted curve in the direction sought with a large enough effect; an effect the other way counts as inactive or inconclusive)
Summary of the method: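 HepG2 cells on collagen I, attached 4 h at 37 C, were co-treated with compound and LipidTOX Red dye for 24 h at 37 C, then fixed with paraformaldehyde plus Hoechst 33342 and imaged by high-content microscopy for phospholipid accumulation.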

[20] = biological target: Androgen receptor (Homo sapiens) (UniProt P10275); experiment: qHTS assay to identify small molecule antagonists of the androgen receptor (AR) signaling pathway using the MDA cell line in the presence of 0.5 nM R1881 (AID 1259243); further: nearly all actives have a fitted effect of over 50% in size
Androgen receptor (Homo sapiens), sequence (P10275 whole entry, looked up): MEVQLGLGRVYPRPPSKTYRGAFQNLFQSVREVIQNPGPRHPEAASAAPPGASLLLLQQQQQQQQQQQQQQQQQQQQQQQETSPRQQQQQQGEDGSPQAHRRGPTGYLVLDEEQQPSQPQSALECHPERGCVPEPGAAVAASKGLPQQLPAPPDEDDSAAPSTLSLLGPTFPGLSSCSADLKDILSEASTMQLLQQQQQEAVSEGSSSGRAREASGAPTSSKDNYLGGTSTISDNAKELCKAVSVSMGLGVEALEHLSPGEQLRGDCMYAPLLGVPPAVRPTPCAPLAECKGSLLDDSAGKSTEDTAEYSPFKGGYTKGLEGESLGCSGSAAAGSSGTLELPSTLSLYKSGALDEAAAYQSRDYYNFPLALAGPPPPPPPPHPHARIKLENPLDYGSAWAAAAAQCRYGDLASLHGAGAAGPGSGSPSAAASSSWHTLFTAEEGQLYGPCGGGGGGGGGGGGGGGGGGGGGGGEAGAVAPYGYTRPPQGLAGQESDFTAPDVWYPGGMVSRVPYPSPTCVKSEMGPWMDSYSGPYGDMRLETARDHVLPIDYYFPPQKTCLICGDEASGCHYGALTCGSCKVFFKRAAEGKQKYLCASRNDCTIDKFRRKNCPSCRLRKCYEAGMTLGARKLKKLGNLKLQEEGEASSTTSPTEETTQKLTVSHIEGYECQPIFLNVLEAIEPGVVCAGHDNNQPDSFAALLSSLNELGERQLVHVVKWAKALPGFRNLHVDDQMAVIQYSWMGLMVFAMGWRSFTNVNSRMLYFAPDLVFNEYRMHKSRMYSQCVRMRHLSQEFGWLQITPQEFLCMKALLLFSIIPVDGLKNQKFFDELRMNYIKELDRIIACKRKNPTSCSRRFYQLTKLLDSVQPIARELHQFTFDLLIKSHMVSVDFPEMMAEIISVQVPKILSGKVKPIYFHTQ
Summary of the method: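 MDA-kb2 human breast carcinoma cells carrying an MMTV-luciferase reporter (AR- and GR-responsive) were plated, rested 5 hr at 37C, dosed with compounds, then stimulated with 0.5 nM R1881 (final) for 16 hr; luminescence was read after ONE-Glo.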

Row | SMILES | Potency [1] | outcome [2] | Potency [3] | Potency [4] | Potency [5] | Potency [6] | Potency [7] | Potency [8] | Potency [9] | Potency [10] | outcome [11] | Potency [12] | Potency [13] | outcome [14] | Potency [15] | Potency [16] | outcome [17] | outcome [18] | outcome [19] | Potency [20]
1 | CN1CCC(N(Cc2ccccc2)c2ccccc2)CC1 | inactive | inactive | inactive | inactive | inactive | inactive | inactive | inactive | inactive | inactive | inactive | inactive | inactive | inactive | inactive | inactive | – | – | – | –
2 | C[N+](=O)[O-] | inactive | inactive | inactive | inactive | inactive | inactive | inactive | inactive | inactive | – | inactive | inactive | inactive | inactive | inactive | inactive | inactive | inactive | – | –
3 | Cc1ncsc1CCCl | inactive | inactive | inactive | inactive | inactive | inactive | inactive | inactive | – | inactive | inactive | inactive | inactive | inactive | inactive | – | inactive | inactive | inactive | –
4 | CCNc1nc(NC(C)C)nc(OC)n1 | inactive | inactive | inactive | inactive | inactive | inactive | inactive | inactive | inactive | inactive | inactive | – | inactive | inactive | inactive | inactive | – | inactive | – | –
5 | Cc1cc(C)c(C(=O)P(=O)(C(=O)c2c(C)cc(C)cc2C)c2ccccc2)c(C)c1 | inactive | inactive | inactive | inactive | inactive | inactive | inactive | inactive | – | inactive | inactive | inactive | inactive | inactive | inactive | inactive | inactive | inactive | – | –
6 | CC(N)=S | inactive | inactive | inactive | inactive | inactive | inactive | inactive | inactive | inactive | inactive | inactive | – | inactive | inactive | inactive | inactive | – | inactive | – | –
7 | BrCCCCCCBr | inactive | inactive | inactive | inactive | inactive | inactive | inactive | inactive | inactive | – | inactive | inactive | inactive | inactive | inactive | – | inactive | inactive | – | –
8 | C[C@]12CC[C@H]3[C@@H](CCC4=CC(=O)CC[C@@]43C)[C@@H]1CC[C@@H]2C(=O)O | inactive | inactive | inactive | inactive | inactive | inactive | inactive | inactive | – | inactive | inactive | inactive | inactive | inactive | inactive | inactive | inactive | inactive | – | inactive
9 | Clc1cccc(N2CCNCC2)c1 | inactive | inactive | inactive | inactive | inactive | inactive | inactive | inactive | – | inactive | inactive | inactive | inactive | inactive | inactive | inactive | inactive | inactive | inactive | –
10 | NC(=O)O | inactive | inactive | inactive | inactive | inactive | inactive | inactive | inactive | – | inactive | inactive | inactive | inactive | inactive | inactive | inactive | inactive | inactive | – | –
11 | O=[N+]([O-])c1cccc(O)c1 | inactive | inactive | inactive | inactive | inactive | inactive | inactive | inactive | inactive | inactive | inactive | – | inactive | inactive | inactive | inactive | inactive | inactive | – | –
12 | O=[N+]([O-])c1cc(Cl)c(Cl)c(Cl)c1 | 21.7 µM (active) | inactive | inactive | inactive | inactive | inactive | inactive | 21.7 µM (active) | inactive | inactive | – | inactive | inactive | inactive | inactive | inactive | inactive | inactive | – | –
13 | C=CC1CC=CCC1 (stereo not drawn) | inactive | inactive | inactive | inactive | inactive | inactive | inactive | inactive | inactive | – | inactive | inactive | inactive | inactive | inactive | inactive | inactive | inactive | – | –
14 | CCCCCCBr | inactive | inactive | inactive | inactive | inactive | inactive | inactive | inactive | inactive | – | inactive | – | inactive | inactive | inactive | inactive | inactive | inactive | – | –
15 | O=NN1CCCCC1 | inactive | inactive | inactive | inactive | inactive | inactive | inactive | inactive | – | inactive | inactive | – | inactive | inactive | inactive | inactive | inactive | inactive | – | inactive
16 | CC1=NNC(=O)N(/N=C/c2cccnc2)C1 | inactive | inactive | inactive | inactive | inactive | inactive | inactive | inactive | inactive | inactive | inactive | – | inactive | inactive | inactive | inactive | inactive | – | – | –
